# Results reported in the supplement of paper PMC13380429.
# What was measured:
# [1] = system: Vero E6 infected with SARS-CoV-2; test: morphology score (similarity to uninfected cells); higher = more like uninfected cells; details: 24 h
# [2] = system: Vero E6 infected with SARS-CoV-2; test: SARS-CoV-2 infection rate relative to infected DMSO; higher = more infection, active = 60 or less; details: 24 h
Compound,morphology score [1],SARS-CoV-2 infection rate [2]
CC(C)(C)c1ccc(-c2nc3c(N4CCN(Cc5ccc6nccnc6c5)CC4)cccc3[nH]2)cc1 (0.833333 µM),0.0532,102% (inactive)
CCOc1nc2cccc(C(=O)O)c2n1Cc1ccc(-c2ccccc2-c2noc(=O)[nH]2)cc1 [azilsartan] (10 µM),0.0851,109% (inactive)
C=C[C@](C)(O)CC[C@@H]1[C@@]2(C)CCCC(C)(C)[C@@H]2CC[C@@]1(C)O [sclareol] (10 µM),0.142,95.5% (inactive)
O=C(CCCl)NCc1ccccc1 [beclamide] (10 µM),0.278,97.5% (inactive)
O=C(c1ccc(CN2CCOCC2)cc1)N1CCN(C2CC2)CC1 [bavisant] (10 µM),-0.0555,100% (inactive)
O=C(CC(c1ccccc1)c1ccccc1)N1CCN(C(c2ccccc2)c2ccccc2)CC1 (10 µM),0.0825,102% (inactive)
O=C1O[C@H]([C@@H](O)CO)C(O)=C1O (10 µM),0.1,111% (inactive)
Oc1cc(O)c2cc(O)c(-c3cc(O)c(O)c(O)c3)[o+]c2c1 [delphinidin] (10 µM),0.115,98.5% (inactive)
O[C@@H](Cc1ccncc1)C(Cl)(Cl)Cl (10 µM),0.21,83.5% (inactive)
C/C(=N\Nc1nnc2c(n1)[nH]c1c(C)cccc12)c1ccccn1 (10 µM),0.01,107% (inactive)
CN1C[C@H](C(=O)N[C@]2(C)O[C@@]3(O)[C@@H]4CCCN4C(=O)[C@H](Cc4ccccc4)N3C2=O)C[C@@H]2c3cccc4[nH]cc(c34)C[C@H]21 [dihydroergotamine] (10 µM),-0.0107,104% (inactive)
